Experimental data as given in PubChem BioAssay (Tox21).
Records with an inconclusive call do not appear. The source made the active and inactive calls. The call rests on the fitted dose curve; in most records, active means well fitted curve in the direction sought with a large enough effect in the repeat runs; inconclusive means weak or mixed curves; inactive means no such curve, though single readings can be large; an effect the other way counts as inactive or inconclusive.

Columns and labels:
[1] = A CellTox Green Cytotoxicity Assay to monitor cytotoxicity in HEK293 cells - 40 hour (AID 1224871); further: nearly all actives have a fitted effect of over 45% in size; further: potency means the concentration at half of the fitted maximal effect
Procedure, shortened: (§1)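 Tox21 screen in HEK293: membrane-impermeant cyanine dye fluoresces on binding dead-cell DNA; compound pinned 5 h post-seeding, plates held at 37 C, signal read repeatedly through 40 h.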

[2] = qHTS RealTime-Glo MT Cell Viability Assay in HEK293 cells - 16 hour (AID 1224872); further: nearly all actives have a fitted effect of over 50% in size; further: potency means the concentration at half of the fitted maximal effect; on activity change, negative = cytotoxicity: top concentration of the series differs between compounds
Procedure, shortened: (§2)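 Assay medium contained NanoLuc luciferase plus cell-permeant prosubstrate, added with HEK293 cells at 600 cells/well. After 5 h at 37 C/5% CO2 compounds were added; plates stayed at 37 C for 40 h with serial luminescence reads.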

[3] = qHTS RealTime-Glo MT Cell Viability Assay in HepG2 cells - 8 hour (AID 1224873); further: nearly all actives have a fitted effect of over 55% in size
Procedure, shortened: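 HepG2 cells (600/well) mixed with RealTime-Glo MT reagent, settled 5 h at 37 C/5% CO2 before compound addition. Nonlytic NanoLuc luminescence from viable-cell prosubstrate reduction read repeatedly during 40 h treatment at 37 C.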

[4] = qHTS RealTime-Glo MT Cell Viability Assay in HEK293 cells - 40 hour (AID 1224874); settings: RealTime-Glo luminescence; max response: active compounds read low; further: nearly all actives have a fitted effect of over 50% in size; further: potency means the concentration at half of the fitted maximal effect
Procedure, shortened: (§3)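 HEK293 + NanoLuc + prosubstrate, 600 cells/well; 5 h, 37 C/5% CO2; compound 23 nL in DMSO by pintool; 37 C; luminescence read at 0, 8, 16, 24, 32 and 40 h time points.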

[5] = A CellTox Green Cytotoxicity Assay to monitor cytotoxicity in HEK293 cells - 24 hour (AID 1224875); further: nearly all actives have a fitted effect of over 45% in size; further: potency means the concentration at half of the fitted maximal effect; on activity change: series mostly up to about 77 µM
Procedure, shortened: as §1

[6] = A CellTox Green Cytotoxicity Assay to monitor cytotoxicity in HepG2 cells - 16 hour (AID 1224876); further: nearly all actives have a fitted effect of over 45% in size; further: potency means the concentration at half of the fitted maximal effect
Procedure, shortened: (§4)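 Measurements at 0, 8, 16, 24, 32 and 40 h of treatment captured CellTox Green fluorescence in HepG2 cells that had been co-plated with reagent and preincubated 5 h at 37 C/5% CO2.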

[7] = qHTS RealTime-Glo MT Cell Viability Assay in HepG2 cells - 32 hour (AID 1224877); further: nearly all actives have a fitted effect of over 55% in size; further: potency means the concentration at half of the fitted maximal effect
Procedure, shortened: (§5)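 qHTS, HepG2, 600 cells/well, RealTime-Glo (NanoLuc + prosubstrate) added with cells; 5 h preincubation; DMSO compound addition; 37 C; luminescence at 0/8/16/24/32/40 h.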

[8] = A CellTox Green Cytotoxicity Assay to monitor cytotoxicity in HepG2 cells - 24 hour (AID 1224878); further: nearly all actives have a fitted effect of over 45% in size; further: potency means the concentration at half of the fitted maximal effect
Procedure, shortened: as §4

[9] = qHTS RealTime-Glo MT Cell Viability Assay in HEK293 cells - 0 hour (AID 1224880)
Procedure, shortened: as §3

[10] = A CellTox Green Cytotoxicity Assay to monitor cytotoxicity in HepG2 cells - 32 hour (AID 1224883); further: nearly all actives have a fitted effect of over 50% in size; further: potency means the concentration at half of the fitted maximal effect
Procedure, shortened: as §4

[11] = A CellTox Green Cytotoxicity Assay to monitor cytotoxicity in HEK293 cells - 8 hour (AID 1224884); further: nearly all actives have a fitted effect of over 35% in size; further: potency means the concentration at half of the fitted maximal effect
Procedure, shortened: as §1

[12] = qHTS RealTime-Glo MT Cell Viability Assay in HEK293 cells - 24 hour (AID 1224886); further: nearly all actives have a fitted effect of over 50% in size; further: potency means the concentration at half of the fitted maximal effect; on activity change, negative = cytotoxicity: top concentration of the series differs between compounds
Procedure, shortened: as §2

[13] = qHTS RealTime-Glo MT Cell Viability Assay in HEK293 cells - 8 hour (AID 1224887)
Procedure, shortened: as §3

[14] = A CellTox Green Cytotoxicity Assay to monitor cytotoxicity in HEK293 cells - 16 hour (AID 1224888); further: nearly all actives have a fitted effect of over 35% in size; further: potency means the concentration at half of the fitted maximal effect
Procedure, shortened: as §1

[15] = A CellTox Green Cytotoxicity Assay to monitor cytotoxicity in HEK293 cells - 32 hour (AID 1224881); further: nearly all actives have a fitted effect of over 40% in size; further: potency means the concentration at half of the fitted maximal effect
Procedure, shortened: as §1

[16] = A CellTox Green Cytotoxicity Assay to monitor cytotoxicity in HepG2 cells - 0 hour (AID 1224882); further: nearly all actives have a fitted effect of over 35% in size; further: potency means the concentration at half of the fitted maximal effect
Procedure, shortened: as §4

[17] = qHTS RealTime-Glo MT Cell Viability Assay in HepG2 cells - 16 hour (AID 1224885); further: nearly all actives have a fitted effect of over 50% in size; further: potency means the concentration at half of the fitted maximal effect
Procedure, shortened: as §5

[18] = A CellTox Green Cytotoxicity Assay to monitor cytotoxicity in HepG2 cells - 8 hour (AID 1224890); further: nearly all actives have a fitted effect of over 45% in size; further: potency means the concentration at half of the fitted maximal effect
Procedure, shortened: as §4

[19] = A CellTox Green Cytotoxicity Assay to monitor cytotoxicity in HepG2 cells - 40 hour (AID 1224879); further: nearly all actives have a fitted effect of over 40% in size; further: potency means the concentration at half of the fitted maximal effect
Procedure, shortened: as §4

[20] = qHTS RealTime-Glo MT Cell Viability Assay in HepG2 cells - 0 hour (AID 1224889); further: nearly all actives have a fitted effect of over 50% in size
Procedure, shortened: as §5
On the % scale 0 is the no-effect control and ±100 the full control effect.

C=C(C)C(=O)OCCOCCOC(=O)C(=C)C
inactive: Potency [1] | Potency [2] | Potency [3] | max response [4] 1.33% | Potency [5] | Potency [6] | Potency [7] | Potency [8] | Potency [9] | Potency [10] | Potency [11] | Potency [12] | Potency [13] | Potency [14]

O=[N+]([O-])c1ccc(Nc2ccc(Nc3ccccc3)c(S(=O)(=O)O)c2)c([N+](=O)[O-])c1
inactive: Potency [1] | Potency [2] | Potency [3] | max response [4] 5.22% | Potency [5] | Potency [6] | Potency [7] | Potency [8] | Potency [9] | Potency [15] | Potency [16] | Potency [10] | Potency [11] | Potency [17] | Potency [12] | Potency [13] | Potency [14] | Potency [18]

O=C1c2ccccc2C(=O)C1(O)O
inactive: Potency [1] | Potency [2] | Potency [3] | max response [4] -22.4% | Potency [5] | Potency [6] | Potency [7] | Potency [8] | Potency [9] | Potency [16] | Potency [11] | Potency [17] | Potency [12] | Potency [13] | Potency [14] | Potency [18]

O=C1c2ccccc2C(=O)C1c1nc2ccccc2c(Br)c1O
inactive: Potency [1] | Potency [2] | Potency [3] | max response [4] 21.2% | Potency [5] | Potency [7] | Potency [9] | Potency [15] | Potency [16] | Potency [17] | Potency [12] | Potency [13] | Potency [14] | Potency [20]
active: Potency [19] 4.9 µM

CC=C(Cl)Cl
inactive: Potency [1] | Potency [2] | Potency [3] | max response [4] 12.6% | Potency [6] | Potency [7] | Potency [8] | Potency [19] | Potency [9] | Potency [16] | Potency [10] | Potency [11] | Potency [17] | Potency [12] | Potency [13] | Potency [20] | Potency [18]

COC(=O)CCS
inactive: Potency [1] | Potency [2] | Potency [3] | max response [4] 21.6% | Potency [5] | Potency [6] | Potency [7] | Potency [8] | Potency [19] | Potency [9] | Potency [16] | Potency [10] | Potency [11] | Potency [12] | Potency [14] | Potency [20]

CC(=O)c1cc2ccccc2s1
inactive: Potency [1] | Potency [2] | Potency [3] | max response [4] 2.63% | Potency [5] | Potency [6] | Potency [7] | Potency [8] | Potency [9] | Potency [16] | Potency [10] | Potency [11] | Potency [17] | Potency [12] | Potency [13] | Potency [14] | Potency [18]

CCOc1cccc(-n2cc(C(=O)N3CCN(c4cc(C(=O)O)c5ccccc5c4)CC3)nc2-c2ccc(C)cc2)c1
inactive: Potency [1] | Potency [2] | max response [4] 7.68% | Potency [5] | Potency [6] | Potency [7] | Potency [8] | Potency [19] | Potency [15] | Potency [16] | Potency [10] | Potency [11] | Potency [17] | Potency [12] | Potency [14] | Potency [18]

OCCN1CCN(CCCN2c3ccccc3Sc3ccc(Cl)cc32)CC1
inactive: Potency [16]
active: Potency [1] 26.8 µM | Potency [2] 23.9 µM | Potency [4] 23.9 µM | Potency [6] 21.3 µM | Potency [7] 23.9 µM | Potency [8] 15.1 µM | Potency [15] 26.8 µM | Potency [10] 16.9 µM | Potency [17] 23.9 µM | Potency [12] 23.9 µM | Potency [18] 23.9 µM

C=C(C)C(=O)OCCCCCCCCCCCCC
inactive: Potency [1] | Potency [2] | max response [4] 4.36% | Potency [5] | Potency [6] | Potency [7] | Potency [8] | Potency [19] | Potency [9] | Potency [15] | Potency [16] | Potency [10] | Potency [11] | Potency [17] | Potency [12] | Potency [13] | Potency [14] | Potency [20] | Potency [18]

O=C1NC(=O)c2cc([N+](=O)[O-])ccc21
inactive: Potency [1] | Potency [3] | max response [4] 2.79% | Potency [5] | Potency [6] | Potency [7] | Potency [8] | Potency [19] | Potency [9] | Potency [15] | Potency [16] | Potency [10] | Potency [11] | Potency [17] | Potency [12] | Potency [13] | Potency [14] | Potency [20] | Potency [18]

CC[C@]1(O)C[C@H]2CN(CCc3c([nH]c4ccccc34)[C@@](C(=O)OC)(c3cc4c(cc3OC)N(C=O)[C@H]3[C@@](O)(C(=O)OC)[C@H](OC(C)=O)[C@]5(CC)C=CCN6CC[C@]43[C@@H]65)C2)C1
active: Potency [4] 0.0012 µM
inactive: Potency [1] | Potency [2] | Potency [5] | Potency [6] | Potency [7] | Potency [8] | Potency [9] | Potency [15] | Potency [16] | Potency [11] | Potency [17] | Potency [13] | Potency [14] | Potency [20] | Potency [18]

Cc1cc(=O)c2c(O)c3c(O)cc(=O)c4c3c3c(cc(O)c1c23)C(C)(C)C=4O
inactive: activity change, negative = cytotoxicity [2] -25.2% [at 15.8 µM] | activity change, negative = cytotoxicity [9] 0.327% [at 15.8 µM] | activity change, negative = cytotoxicity [13] 3.53% [at 15.8 µM] | activity change, negative = cytotoxicity [20] -2.14% [at 15.8 µM]
active: Potency [1] 4.65 µM | Potency [5] 5.22 µM | Potency [6] 4.65 µM | Potency [8] 4.65 µM | Potency [19] 3.69 µM | Potency [15] 5.22 µM | Potency [16] 4.65 µM | Potency [10] 4.14 µM | Potency [11] 7.37 µM | Potency [14] 7.37 µM | Potency [18] 4.65 µM

CN1CC(=O)N2[C@H](c3ccc4c(c3)OCO4)c3[nH]c4ccccc4c3C[C@@H]2C1=O
inactive: Potency [1] | Potency [2] | max response [4] -16.3% | Potency [5] | Potency [6] | Potency [7] | Potency [8] | Potency [19] | Potency [9] | Potency [16] | Potency [10] | Potency [11] | Potency [17] | Potency [12] | Potency [13] | Potency [14] | Potency [20] | Potency [18]
